# Many of the other results were omitted from the sample, so hits are more common in it than they were.
# Pf Dd2 inh – Plasmodium falciparum Dd2 growth inhibition. P. falciparum Dd2 growth, SYBR Green, 72 h. 120,000 compounds, 4.3% hits. AID 1347417. Potency, µM (highest dose often 28.9 µM), actives largely listed as inhibitors; active = well fitted inhibition curve with a large enough effect; also: nearly all actives have a fitted effect of over 65% in size
#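 Readout: SYBR Green fluorescence, 485 nm excitation, 535 nm emission, after ~16 h lysis at 37C. Before that, Dd2-infected red cells (2.5% hematocrit) grew 72 h with compound, 29 uM top final concentration.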
# Numbers stand for hits; 0 = inactive; [ ] = another dose, or the depositor's remark.
SMILES,Pf Dd2 inh
CCC(C)NC(=O)C1CC(c2ccccc2)CN(C(=O)c2ccc(OC)cc2)C1 (stereo not given),0
CCCN1C(=O)CC[C@H]2CN(c3cc(OC)nc(N)n3)CC[C@H]21,0
O=C1CC2CCCC(C1)N2C(=O)N1CCCC1,0
CC(C)(C)NC(=O)N1CC[C@H]2C(=O)NCCCCCN(Cc3cccnc3)[C@@H]2C1,0
COc1ccc(-c2noc(N3CCC(C(=O)N(C)c4cc(Cl)ccc4OC)CC3)n2)cc1,10µM
COc1cc(-c2noc(CN3CCN(c4cccc(Cl)c4)CC3)n2)cc(OC)c1OC,0
CCOC(=O)c1ccc(N2C(=O)c3n[nH]c(-c4ccco4)c3C2c2cccc(F)c2)cc1 (stereo not given),10µM
CCc1ccc(C2C(C(=O)Nc3ccccc3OC)=C(C)Nc3nc(SCc4ccccc4)nn32)cc1 (stereo not given),0
CCOCCn1c(=O)[nH]c2cc(C(=O)NCc3ccc(F)c(F)c3)ccc21,0
CCOc1ccc2c(c1)c(=O)c(S(=O)(=O)c1ccc(F)cc1)cn2CC(=O)Nc1ccccc1C,0
C=Cc1ccc(CSc2nc(-c3ccc(OC)cc3)nc3c2Cc2c(CO)cnc(C)c2O3)cc1,3.2µM
CCOc1ccc(C(=O)c2cn(Cc3ccccc3OC)c3cc4c(cc3c2=O)OCCO4)cc1,0
CCc1ccccc1NC(=O)c1c(NC(=O)c2ccccc2)sc2c1CCCC2,0
COc1ccc(NC(=O)CCNS(=O)(=O)c2cccc3nsnc23)cc1,0
O=C(COCC1CCCCO1)N1CCn2nc(Cc3ccccc3)cc2C1 (stereo not given),0
CC(C)(C)C(=O)Nc1nc2c(s1)C[C@@H]1[C@](C)(CO)[C@H](O)CC[C@@]1(C)[C@@H]2CC(=O)Nc1cccc(O)c1,8.91µM
Cc1noc(C)c1CC(=O)N1CCC(CCOc2ccccc2F)C1 (stereo not given),0
COC[C@H]1CCCN1C(=O)C[C@@H]1O[C@H](CNC(=O)c2ccc(C)cc2)[C@@H](O)[C@H]1O,0
Cc1cccc(C(=O)N2CCn3nnc(CCC(=O)NC4CC4)c3C2)c1,0
COc1ccc(NC(=O)CN2C(=O)NC(c3ccccc3Cl)C3=C2COC3=O)cc1 (stereo not given),0
O=C(NCc1ccccn1)C1CCN(c2nccc(-c3cccnc3)n2)CC1,0
CCOc1ccc(CN2C(=O)c3ccccc3Sc3ccc(C(=O)N4CCN(C)CC4)cc32)cc1,0.13µM
CCc1ccc(Oc2c(C(F)(F)F)oc3c(CN4CCC(C)CC4)c(O)ccc3c2=O)cc1,0.32µM
CCCC(=O)Nc1ccc2nc(SCc3ccc(C)cc3)sc2c1,8.9µM
CC(C)C[C@@H]1N[C@H](C(=O)NCc2ccco2)Cc2cn(Cc3nccn3C)c3cccc1c23,0
SMILES,Pf Dd2 inh
COCC1CN(Cc2c[nH]c3ccccc23)CC12CCNCC2 (stereo not given),0
COc1ccccc1N1CCN(Cc2cc(COC(C)C)c3cccnc3c2O)CC1,1.6µM
CCOC(=O)C1CCN(C(=O)CC(c2ccc(Cl)cc2)c2cn(C)c3ccccc23)CC1 (stereo not given),4µM
CC(=O)Nc1cccc(-c2ccnc(-c3nnc(C)n3C(C)C)c2)c1,0
O=C(c1ccc(N2CC3CC(C2)[C@H]2CCCC(=O)N2C3)nc1)N1CCN(c2cccc(Cl)c2)CC1 (stereo not given in full),0
CNC(=O)C1(N2CCC[C@H]2C(=O)NCCOC)CCCCC1,0
O=C(NC1CCCC1)c1ccc2c(c1)N(Cc1ccc(F)cc1)C(=O)c1ccccc1S2,0
CCc1ccc(NC(=O)C2CCCN(S(=O)(=O)c3cccc4nsnc34)C2)cc1 (stereo not given),0
Cc1ncoc1C(=O)N1CCCC(c2nc(-c3cccnc3)no2)CCNC(=O)CC1 (stereo not given),0
CCOC(=O)c1cccc(Nc2c3c(nc4ccccc24)CCC3)c1,10µM
CCOC(=O)Cn1c(-c2cccs2)cc2cc(Cl)ccc21,0
CCS(=O)(=O)c1ncc(N(Cc2ccccc2)Cc2ccco2)c(C(=O)Nc2ccccc2C)n1,0
CCCOc1nccnc1NC1CCN(C(=O)C2CCCO2)CC1 (stereo not given),0[5.79 µM]
COc1ccc(-c2[nH]c3ccccc3c2SCCNC(=O)c2ccc(S(=O)(=O)N(C)C)cc2)cc1,7.9µM
O=C(O)c1ccc2c(c1)CC(=O)N2Cc1ccc(F)cc1,0
CS(=O)(=O)c1ccc(CN2CC[C@@H](c3ccc4ccccc4c3)[C@H](O)C2)cc1,0
O=C(N[C@@H]1CCOC[C@H]1O)c1cnn2cc(CCO)cnc12,0
COCCOC1CCN(C(=O)Cc2c[nH]c3ccccc23)CC1,0
O=C(CC[C@@H]1CNC(=O)[C@@H]2C[C@H](NCc3ccc(CO)o3)CN12)NCc1ccccc1,0
Cn1ncnc1CCNC(=O)C1CCN(C(=O)C2CCC2)CC1,0
Cn1ncc2c(C(=O)N3CCCC3)cc(-c3ccc(Cl)nc3)nc21,0
O=C1NC(=NC2CCCCC2)C2(CCN(Cc3ccsc3)C2)N1c1cc(F)cc(F)c1 (stereo not given),0
COCCN[C@H]1[C@@H]2OC[C@@H](O2)[C@@H](NCc2ccccn2)[C@@H]1O,0
CCOc1ccc(NCc2cccn2-c2nnc(N3CCC(C(=O)NC(C)c4ccccc4)CC3)s2)cc1 (stereo not given),0
CS(=O)(=O)N[C@@H]1[C@@H](NC(=O)CCC2=NNC(=O)CC2)[C@H]2CCO[C@H]21,0
SMILES,Pf Dd2 inh
COc1ccc(CNC(=O)[C@@H]2CCC[C@@H](NC3CCOCC3)CN(C)C(=O)C2)cc1,0
CCOC(=O)c1c(C)[nH]c(C)c1S(=O)(=O)N(C)CC(=O)Nc1cccc(Cl)c1C,0
O=C(NCCc1ccncc1)C1c2ccccc2C(=O)N(C2CCCCC2)C12CCCCC2 (stereo not given),10µM
COCCNc1ncc(-c2ccc(N3CCOCC3)cc2)c2c1OCC2,0
O=C(NCC(F)(F)F)c1ccc2c(c1)C1(CCN(CC3CC3)C1)CN2Cc1ccccc1 (stereo not given),0
COC[C@@H]1CN(C(=O)Cc2ccccc2C)C[C@H]1C(N)=O,0
N#Cc1ccc(S(=O)(=O)N[C@H]2[C@H](O)[C@H](O)C[C@@H]2c2ccc(C(F)(F)F)cc2)cc1,11.2µM
CCN1CCN(CCNC(=O)C2N(C(C)C)C(=O)C23CCCCC3)CC1 (stereo not given),0
O=C(O)CCC(=O)N1CCC2(Cc3ccccc3N(C(=O)C3CCCC3)C2)C1 (stereo not given),0
CN1[C@@H](CCC(=O)NCc2ccco2)CNC(=O)[C@@H]2[C@H]1CCN2Cc1cccc(OC(F)(F)F)c1,0
COCCOCC(=O)NC1CCN(C(=O)N2CC3CC(C2)[C@H]2CCCC(=O)N2C3)CC1 (stereo not given in full),0
Cc1ccccc1OCC(=O)Nc1ccc(-c2nc3ccccc3o2)cc1,0
O=C(NCCCc1ccccn1)c1ccc(C2CCCNC2)cc1 (stereo not given),0
CCc1nc2c(c(-c3ccc(OC)cc3)n1)CN([S+](=O)([O-])c1cccc(C(F)(F)F)c1)CC2,0
CCCN(CCC)C(=O)C1CCCN(S(=O)(=O)c2cc(Br)cc3c2N(C(=O)CC)CC3)C1 (stereo not given),0
CC(=O)N1Cc2ccccc2CC2(CCCN2CC2CCOCC2)C1 (stereo not given),0
O=C(Nc1ccc(-c2nnc3n2CCCC3)cc1)Nc1ccccc1Br,0
CCC1(N2CCN(S(=O)(=O)c3cccc4cccnc34)CC2)CCN(C(=O)NC)C1 (stereo not given),0
Cc1cc(NC(=O)CC[C@H]2NC(=O)c3ccccc3NC2=O)nn1C,0
